This is an account of results in PubChem BioAssay (NCI).

What all share (assay): NCI-60 one-dose screen, 48 h (100 = growth as untreated, 0 = no growth, -100 = all killed)
What all share (details): 10 µM

Assay [1] relates to BT-549 breast.
The subject of assay [2] is MDA-MB-435 melanoma.
Assay [3] concerns SW-620 colon.
Assay [4] has as its system MCF7 breast.
Assay [5] has as its system HCT-116 colon.
Assay [6] concerns HCC-2998 colon.
In assay [7] the test system is KM12 colon.

Each structure is given as a SMILES string. About 83,000 compounds went through this panel and 20% of them were active in at least one assay; those are over-represented in the sample as a whole.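 Plates (96-well) were seeded with cells, treated with compound at one concentration, and incubated for 48 hours before percent growth was determined.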 A number with no mark means an inactive call. The source made the active and inactive calls. Rule for the calls: active = growth percent below 10; inactive = the rest.

Consider `COc1cc(C2CC(c3ccc(Nc4ccnc5cc(Cl)ccc45)cc3)=NN2c2ccc(Cl)cc2)cc(OC)c1OC` (stereo unspecified), for which the growth in assay [1] was 68.4%; in assay [2], 8.05% (active); in assay [3] it was 39.4%; in assay [4], 29.4%; in assay [5], 46.6%; in assay [6] it was 55.4%. In assay [7], the growth is 30.5%.

As to `COc1ccc(Cn2c(C(N)=O)cc3c2-c2nc(N)ncc2CCC3)cc1`, the growth in assay [1] was 109%; in assay [2] it was 97.2%; in assay [3], 91.3%; in assay [4], 92.7%; in assay [5], 101%; in assay [6], 104%. Further, the growth in assay [7] was 97.5%.

Consider `CC/C(=N\N=C(/CC)c1ccc(Br)cc1)c1ccc(Br)cc1`, for which the growth is 91.1% in assay [1]; 106% in assay [2]; 102% in assay [3]; 90.9% in assay [4]; 78.1% in assay [5]; 99.4% in assay [6]. Also, the growth in assay [7] is 99.5%.

As for `O=C1NC(=O)c2ncccc21`, the growth was 91.1% in assay [1]; 100% in assay [2]; 120% in assay [3]; 95.5% in assay [4]; 102% in assay [5]; 103% in assay [6]. Moreover, in assay [7], the growth was 107%.

In the case of `Cc1ccc(NC(=O)Nc2c(Cl)cccc2Cl)cn1`, the growth in assay [1] is 118%; in assay [2] it was 38.3%; in assay [3], 127%; in assay [4], 91.8%; in assay [5], 104%; in assay [6] it was 104%. In addition, the growth in assay [7] is 105%.

For the compound `CCCCCCNC(=O)Oc1ccc(/C(=C(/CC)Cc2ccccc2)c2ccc(OCCN3CCCCC3)cc2)cc1`, the growth in assay [1] is 97.4%; in assay [2], 89%; in assay [3], 79.1%; in assay [4] it was 28.8%; in assay [5], 62.8%; in assay [6], 87.3%. Besides, the growth in assay [7] is 84%.

As for `CS(=O)(=O)Nc1cccc(-c2cc(-c3ccccc3Cl)c(C#N)c(N)n2)c1`, the growth in assay [1] is 37.1%; in assay [2], -45.8% (active); in assay [3] it was 24.5%; in assay [4], 22.7%; in assay [5], 21.8%; in assay [6] it was -3.16% (active). For the same compound, the growth in assay [7] was 24.5%.

Take `COc1ccc(-c2nc3sccn3c2-c2nc3c([nH]2)C(=O)c2ccccc2C3=O)cc1`: the growth was 112% in assay [1]; 95.9% in assay [2]; 101% in assay [3]; 83.8% in assay [4]; 91% in assay [5]; 95.7% in assay [6]. For the same compound, in assay [7], the growth was 103%.

As for `O=S(=O)(NCCCNc1nccc(-c2c(-c3ccc(F)cc3)nc3sccn23)n1)c1ccc2ccccc2c1`, the growth in assay [1] is 46.1%; in assay [2], 25.7%; in assay [3], 51.9%; in assay [4] it was 30.3%; in assay [5], 37.2%; in assay [6] it was 7.22% (active). The growth in assay [7] was 19.9%.

On to `NC(=S)N=Nc1c(O)c2ccccc2c2ccccc12`, for which the growth was 49.5% in assay [1]; -85.5% (active) in assay [2]; 47% in assay [3]; 24.5% in assay [4]; 32% in assay [5]; 98.6% in assay [6]. The growth in assay [7] was 92%.

Consider `CC12O[C@H](C[C@@H](OC(=O)c3ccccc3)[C@H]1O)n1c3ccccc3c3c4c(c5c6ccccc6n2c5c31)C(=O)NC4=O`, for which the growth in assay [1] was 84.8%; in assay [2] it was 60.2%; in assay [3], 60.2%; in assay [4] it was 69.3%; in assay [5], 70.1%; in assay [6] it was 87.2%. Besides, the growth in assay [7] was 19.3%.

`CC(C)=CCc1cc(O)cc2c1OC(C=C(C)C)C1=C2C(=O)C2=C(NCCS2(=O)=O)C1=O` (stereo unspecified): the growth was 18.3% in assay [1]; -56.4% (active) in assay [2]; 4.68% (active) in assay [3]; -54.5% (active) in assay [4]; -15.4% (active) in assay [5]; -12.6% (active) in assay [6]. Further, the growth in assay [7] was 43.3%.

As to `CCCCC(CCCCCC(CCCC)NCc1ccc2c(c1)OCO2)NCc1ccc2c(c1)OCO2` (stereo unspecified), the growth was -65.7% (active) in assay [1]; -82.4% (active) in assay [2]; -100% (active) in assay [3]; -100% (active) in assay [4]; -100% (active) in assay [5]; -100% (active) in assay [6]. The growth in assay [7] was -100% (active).

For `CN(C)CCN1C(=O)c2cccc3cc(N)cc(c23)C1=O`, the growth was 46.9% in assay [1]; 33.7% in assay [2]; 21% in assay [3]; 7.96% (active) in assay [4]; 13.7% in assay [5]; 15.4% in assay [6]. In addition, in assay [7], the growth is 28.8%.

Turning to `CC(C)C[C@H](NC(=O)[C@H](Cc1cccc2ccccc12)NS(=O)(=O)c1cccc2cccnc12)B(O)O`, the growth was -49.8% (active) in assay [1]; -52.2% (active) in assay [2]; -16% (active) in assay [3]; 9.94% (active) in assay [4]; -91.2% (active) in assay [5]; -89.2% (active) in assay [6]. Also, in assay [7], the growth is -73.8% (active).

As to `Oc1[nH]c2ccc(Cl)cc2c1/C=c1/ccc2c(c1)N=C(c1cccs1)N=2`, the growth was 57.4% in assay [1]; 39% in assay [2]; 85.9% in assay [3]; 10.1% in assay [4]; 52.9% in assay [5]; 88.6% in assay [6]. Moreover, the growth in assay [7] is 58%.

As for `Cc1cc(=O)[nH]c(N/N=C/c2ccccc2O)n1`, the growth in assay [1] was 101%; in assay [2], 72.1%; in assay [3], 56.5%; in assay [4] it was 4.95% (active); in assay [5] it was 8.06% (active); in assay [6], 54.3%. Besides, the growth in assay [7] was 51.2%.

For `CC(C)(C)NC/C(=C\c1ccccc1)C(=O)c1ccccc1`, the growth is 15.8% in assay [1]; 4.28% (active) in assay [2]; -30.6% (active) in assay [3]; 7.56% (active) in assay [4]; -95.3% (active) in assay [5]; -78.6% (active) in assay [6]. The growth in assay [7] is 14%.
